# Screening data as filed in PubChem BioAssay.
# Most compounds without a hit are left out; they make up all but 14% or so of the library.
# HCV inh – HCV inhibition | Potency, µM (highest dose often 41.8 µM), inactives show at the highest dose activity change, negative = inhibition, most hits filed as inhibitors | Huh7.5.1 HCVcc-Cre infection, luciferase reporter, 44 h | AID 651820 | 3.4% of 340,000 active; also: potency is read from the fitted curve at half-maximal effect
#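 Antiviral activity was scored by luciferase reporter output from cells infected with HCVcc-Cre (~0.5 moi) in presence of compound, 44 h infection period, cells seeded 1,000/well 4 h prior.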
# Marburg entry inh – inhibitors of Marburg virus binding or cell entry; Marburg virus pseudotyped entry inhibition, cell reporter; Potency, µM (highest dose often 37.8 µM), without a hit: at the top dose activity change, negative = inhibition, hits mostly inhibitors; 1.8% of 300,000 active; calls by dose curve; tested in HEK293 cells; also: potency is read from the fitted curve at half-maximal effect
# Pf growth 96h – P. falciparum growth inhibition at 96 hours. P. falciparum luciferase reporter growth, 96 h. Potency, µM (top dose mostly 28.7 µM), for the others: at the highest dose activity change, negative = inhibition, hits mostly inhibitors. 6.9% of 320,000 active; also: potency is read from the fitted curve at half-maximal effect
#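 Two parasite generations (96 h, 37 C, 5% CO2) of compound exposure in infected erythrocytes (0.05% parasitemia, 2% hematocrit). Luciferase-reporter P. falciparum; decreased luminescence indicates inhibited growth, aimed at apicoplast-acting delayed death.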
# Pf growth 48h – inhibits P. falciparum growth in the first generation, 48 h; AID 504832; 5.9% of 310,000 active; Potency, µM (highest dose often 28.7 µM), for the others: at the top dose activity change, negative = inhibition, usual class: inhibitors; P. falciparum luciferase growth in erythrocytes, 48 h; also: potency is read from the fitted curve at half-maximal effect
#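 Luciferase-expressing parasites in RBCs, 2% Hct / 0.1% parasitemia final; RPMI 1640 + 0.5% Albumax; 37 C, 5% CO2, one generation; luminescence read-out, lower signal = inhibition.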
# Lassa entry inh – blocks Lassa virus binding to or entry into cells; Lassa virus pseudotype entry inhibition, cell reporter; AID 540256; 1.2% of 300,000 active; Potency, µM (top dose mostly 37.9 µM), for the others: at the highest dose activity change, negative = inhibition, hits mostly inhibitors; calls by dose curve; tested in HEK293 cells; also: potency is read from the fitted curve at half-maximal effect; nearly all actives have a fitted effect of over 50% in size
# HCMV inh – blocks human cytomegalovirus replication | AID 1259415 | 4.5% of 410,000 active | activity change, negative = inhibition, % at 57.5 µM | HFF cells, HCMV-luciferase reporter, 72 h; stronger effect = lower value; in the data active = activity change below about -60%; inconclusive = no clear call, values can overlap the other calls; inactive = above about -39%
#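 Cell-based, HFFs, 1000 cells/well, 16 h 37C; cpds in DMSO + HCMV-luc, MOI 1 PFU/cell; 72 h 37C; OneGlo luminescence after 5 min RT; norm. to buffer vs Salinomycin 10uM.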
# * marks the source's active call; other numbers are inactive results; ? = inconclusive; . = no result given; [ ] = dose if it differs, or a comment. Unless noted, calls follow the shape of the dose curve; as a rule, active = well fitted inhibition curve with a large enough effect; inconclusive = small, poorly fitted or top-dose-only effect, or another doubt; inactive = no such curve, though single readings can be large or run the other way. % is scaled to controls: 0 for no effect and ±100 for the full control effect.
SMILES,HCV inh,Marburg entry inh,Pf growth 96h,Pf growth 48h,Lassa entry inh,HCMV inh
C/C(=N\Nc1ncnc2sc(C)c(C)c12)c1ccccn1,?,3.2µM*,0.046µM*,0.17µM*,?,-102*
COc1ccc(C2C(C#N)=C(SC)NC3=C2C(=O)CC(C)(C)C3)cc1 (stereo not drawn),6%,-8%,22%,?,8%,?
CC(C)c1ccc(NC(=O)Cn2nnc(C(=O)NCc3ccc4c(c3)OCO4)c2N)cc1,6%,?,9.3µM*,-17%,18%[46.1 µM],?
CCc1nc(CN2CCCC(C(=O)c3ccc4c5c(cccc35)CC4)C2)c(C)[nH]1 (stereo not drawn),10µM*,?,1%,?,-29%,?
Cc1ccc(S(=O)(=O)NCC(=O)N(CC(=O)NCC2CCCO2)Cc2ccccc2Cl)cc1 (stereo not drawn),15%,-2%[46.1 µM],10%,-17%,?,2
Cc1sc(NC(=O)C2c3ccccc3Oc3ccccc32)c(C(=O)OC(C)C)c1C,.,1%[46.1 µM],.,.,4%[46.1 µM],26
Cc1ccc(NC(=O)CSCc2cc(=O)n3ccsc3n2)c(C)c1,24%,.,28%,14%,.,-19
Cc1cccc(N=C2NN=C(c3ccccc3F)CS2)c1C,?,?,0%,-31%,-1%[46.1 µM],-32
O=C(/C=C\c1ccco1)NC(=S)Nc1ccccc1O,-4%,.,85%,80%,.,19
CC1CCCCN1CCCNC(=O)c1nn(C)c2c1CS(=O)(=O)c1ccccc1-2 (stereo not drawn),7%,.,12µM*,13%,.,-37
CC(=O)c1ccc(NC(=O)Cn2c3ncccc3c(=O)n2-c2ccc(C)cc2)cc1,.,9%[46.1 µM],.,.,6%[46.1 µM],-19
Cc1cc(C)nc(NC(=S)Nc2ccccc2)n1,-17%,11%,42%,71%,15%,9
CC(C)c1ccc(/C=C/C(=O)NC(=S)NN2CCOCC2)cc1,4%,.,12µM*,10%,.,-98*
CC(C)CN(C(=O)CSc1ccc2c(c1)OCCO2)c1c(N)n(CC(C)C)c(=O)[nH]c1=O,10%,18%,?,?,1%,-19
CCOc1ccccc1C(=O)Nc1cc(Cl)ccc1O,7.1µM*,-16%,.,3.3µM*,11%,34
Cc1ccc(-c2cccc(C(=O)NCCc3ccccc3)n2)c2ccccc12,?,23%,-16%,2%,9%,35
CCOc1cccc(-c2nnc3sc(-c4cc(OC)c(OC)cc4OC)nn23)c1,.,-1%,35%,1%,.,.
COc1ccc(-c2cc(-c3ccccc3)nc(SCC(=O)Nc3ncc(C)s3)c2C#N)cc1,?,-2%,?,8.3µM*,-3%,-19
C=CCOc1ccccc1C(=O)/C=C1/C(=O)Nc2ccccc21,-13%,.,0%,1%,.,-103*
CCCCNC(=O)c1nc(-c2ccncc2)oc1-c1ccccc1,.,.,.,.,.,7
COc1cc(C(C)=O)ccc1OCCCN1CCC(c2noc3cc(F)ccc23)CC1,.,.,.,.,.,15
Cn1c2ccccc2c(=O)c2c(=O)n(Cc3ccccc3)c(-c3ccc(F)cc3)nc21,-4%,5%,5.2µM*,?,-13%,-19
N#CC1=C2SCN(Cc3ccco3)CN2C(=O)CC1c1cccc2ccccc12 (stereo not drawn),13%,-17%,-6%,12µM*,2%,-6
CCOC(=O)c1sc2c(c1C)c(=O)n(Cc1ccccc1)c(=O)n2CCN(C)C,-7%,?,2.1µM*,?,?,?
O=C(Nc1ccc(N2CCOCC2)cc1)C1CCN(S(=O)(=O)c2ccc3c(c2)OCCO3)CC1,18%,15%[46.1 µM],?,8.3µM*,-32%,97
SMILES,HCV inh,Marburg entry inh,Pf growth 96h,Pf growth 48h,Lassa entry inh,HCMV inh
CC(=O)NCC(=O)NC1CCCc2c1cnn2-c1ccc(C(C)(C)C)cc1 (stereo not drawn),-1%,-5%[46.1 µM],?,4%,?,-37
O=C(CSc1nc2ccccc2c2nc3ccccc3n12)NCc1ccco1,?,15%,7%,9.3µM*,-2%,26
O=C(OCC(=O)N1CCCC1=O)C1CCN(S(=O)(=O)c2ccc(Cl)c(C(F)(F)F)c2)CC1,2%,.,-15%,-11%,.,-26
O=C(N(c1ccccc1)c1ccccc1)N(c1ccccc1)c1ccccc1,-1%,5%,?,?,.,13
CCc1ccc2c(c1)c(=O)c(C(=O)c1ccccc1)cn2CC(=O)Nc1ccc(C)c(Cl)c1,.,1%[46.1 µM],.,.,-5%[46.1 µM],-69*
CCc1cc2cc(C(=O)Nc3ccccc3F)sc2s1,?,?,9.3µM*,204%,-7%,42
O=C(Nc1ccc(Cl)cc1)C1CCN(S(=O)(=O)c2ccc(Br)s2)CC1,.,-15%[46.1 µM],.,.,?,-96*
CCOc1ccc(NC(=O)CN(C)C(=O)c2cn(-c3ccc(C)cc3)nc2-c2cccc(OC)c2)cc1OCC,?,11µM*,.,.,-29%,0
COc1ccc(C(=O)NCCn2cc(SCC(=O)Nc3cccc(C)c3)c3ccccc32)cc1,.,-30%[46.1 µM],.,.,?,?
CCOC(=O)c1cc(-c2ccccc2)n(CCCC(=O)Nc2cccc(C)c2C)c1C,.,.,.,.,0%[46.1 µM],0
O=C1c2cccnc2C(=O)N1Cc1ccccc1,?,.,-39%,-8%,.,29
COc1ccc2c(c1)[C@H]1[C@H](CO2)[C@H](c2ccccc2)[C@]2(C)C(=O)Nc3ccccc3C(=O)N12,?,.,?,?,.,-36
Cc1ccc(S(=O)(=O)n2ccc(-c3ccc(OCc4c(F)cccc4Cl)cc3)n2)cc1,?,7%,-109%,9.3µM*,-13%,-21
